Screening results: PubChem, National Center for Advancing Translational Sciences (NCATS)
Rows were chosen to be rich in hits. Some 4.4% of all compounds tested hit in one or more screens of this group.
D1 PAM = potentiators of human D1 dopamine receptor | P21728 | hit rate 0.036% among 360,000 | HEK293 TREx D1 cells, calcium flux, dopamine EC20 potentiation | potentiation, % at 10 µM; in the data active = potentiation above about 30%; note: 0% is about no effect
TRHR enhancer-1 = TRH receptor (human) allosteric enhancement | TRHR cells, fluo-8 calcium fluorescence, EC20 TRH enhancement | hit rate 0.66% among 360,000 | enhancement, % at 2 µM; in the data active = enhancement above about 30%; note: 0% is about no effect
Target sequence (P34981 whole entry, looked up): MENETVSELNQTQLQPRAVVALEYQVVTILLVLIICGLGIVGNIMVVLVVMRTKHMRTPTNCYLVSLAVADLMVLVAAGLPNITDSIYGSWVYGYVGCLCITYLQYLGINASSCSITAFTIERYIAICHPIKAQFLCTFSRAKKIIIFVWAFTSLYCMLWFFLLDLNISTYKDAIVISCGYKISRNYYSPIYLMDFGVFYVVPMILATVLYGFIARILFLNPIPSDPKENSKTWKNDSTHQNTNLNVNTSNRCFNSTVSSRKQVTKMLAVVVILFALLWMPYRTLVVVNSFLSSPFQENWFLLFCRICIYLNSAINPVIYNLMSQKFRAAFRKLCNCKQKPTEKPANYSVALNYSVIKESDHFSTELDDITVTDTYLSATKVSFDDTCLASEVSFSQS
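TRHR-expressing cells loaded with fluo-8 calcium dye were read kinetically (ex 480/em 530) during compound addition, then stimulated with an EC20 of TRH (10 nM final). Enhancement of the Gq-mediated intracellular calcium response was scored.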
D1 antag = antagonists of human D1 dopamine receptor. P21728. HEK293 TREx D1 cells, calcium flux, dopamine EC80; active compounds read low. activity change, negative = inhibition, % at 10 µM. hit rate 3.2% among 360,000. AID 504652; in the data active = activity change below about -30%; note: % is set by controls: 0 for no effect and ±100 for the full control effect
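Inducible Hek293 Trex D1 cells (tetracycline, overnight, 30 C). Calcium dye 30–90 min RT. Antagonist mode: EC80 dopamine added after 180 s compound read.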
D1 agonist = agonists of human D1 dopamine receptor | P21728 | AID 504660 | activation, % at 2 µM | hit rate 1% among 360,000 | HEK293 T-REx D1 cells, calcium flux, agonist mode; in the data active = activation above about 30%; note: 0% is about no effect
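Tetracycline-induced HEK293 TREx D1 cells, force-coupled to calcium signalling, were dye-loaded with a no-wash calcium kit. Compound was pin-added after a 10 s baseline. Fluorescence was read kinetically at 1 cycle/s for 180 s, with calcium rises flagged as agonism.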
TRHR agonist-1 = agonists of human TRH receptor; TRHR cells, calcium flux fluo-8, FDSS agonist mode; activation, % at 2 µM; hit rate 0.18% among 360,000; AID 493084; in the data active = activation above about 30%; note: 0% is about no effect
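Steps: seed TRHR cells overnight; add fluo-8 no-wash Ca dye, RT 30 min–1.5 h; record 10 s baseline; pin-transfer compounds; monitor fluorescence 1 cycle/s for the agonist window. Calcium increases flag candidate agonists.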
USP1 inh = USP1/UAF1 (human) deubiquitinase inhibition; AID 743255; recombinant USP1/UAF1, Ub-Rhodamine cleavage fluorescence; O94782; hit rate 0.23% among 390,000; Potency, µM (top dose mostly 57.1 µM), for inactives: at the top dose activity change, negative = inhibition, actives largely listed as inhibitors; note: potency is the fitted concentration of half-maximal effect; % is set by controls: 0 for no effect and ±100 for the full control effect; nearly all actives have a fitted effect of over 60% in size
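USP1/UAF1 complex at 1 nM was preincubated with compound for 15 min at room temperature, then Ub-Rho substrate (150nM final) was added. Fluorescence (480/540 nm) was read kinetically, 6 reads every 60 seconds.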
TRHR enhancer-2 = confirmation of human TRH receptor allosteric enhancers; shares compounds with TRHR enhancer-1; TRH receptor cell assay, enhancer confirmation qHTS; activity change, negative = inhibition, % at 46.1 µM; 970 tested, under 10 active; AID 493076;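 note: compound effect scored on response to added TRH at EC20 of 10 nM; 0% is about no effect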
TRHR agonist-2 = confirmation of human TRH receptor agonists | shares compounds with TRHR enhancer-1 | TRHR-expressing cells, agonist activation read-out | Potency, µM (titrated, usually from 46.1 µM), without a hit: at the top dose activation, hits mostly activators | hit rate 8% among 970; note: potency is the fitted concentration of half-maximal effect; 0% is about no effect; nearly all actives have a fitted effect of over 75% in size
An asterisk follows results filed as active. Unless noted, calls come from the whole dose curve; as a rule, active = well fitted curve in the direction sought with a large enough effect; inconclusive = small, poorly fitted or top-dose-only effect, or another doubt; inactive = no such curve, though single readings can be large; an effect the other way counts as inactive or inconclusive.

Screening CCOCC(=O)Nc1ccc(C)c(Cl)c1 returned D1 PAM -3.6, TRHR enhancer-1 62.4*, D1 antag 21.3, D1 agonist 1.9, TRHR agonist-1 -0.6, USP1 inh -9.0%, TRHR enhancer-2 -6.5 and TRHR agonist-2 1.6%.
Cc1cc(NC(=O)c2cc(-c3ccc(Cl)cc3)on2)n(-c2ccccc2)n1 was read as D1 PAM 1.8, TRHR enhancer-1 -11.4, D1 antag 6.0, D1 agonist 1.6, TRHR agonist-1 0.2 and USP1 inh -12.7%.
Screening CC(O)[C@H]1CC[C@H]2[C@@H]3CC[C@H]4C[C@@H](O)CC[C@]4(C)[C@H]3C(=O)C[C@]12C (some centres not stated) returned D1 PAM -2.5, TRHR enhancer-1 4.5, D1 antag -3.2, D1 agonist 8.0, TRHR agonist-1 1.2 and USP1 inh -16.2%.
`Cc1ccccc1NC(=O)CSc1nc(-c2ccc(F)cc2)nc2c1Cc1ccccc1O2` gave D1 PAM -4.5, TRHR enhancer-1 -7.0, D1 antag -24.9, D1 agonist 0.3, TRHR agonist-1 0.2 and USP1 inh -0.4%.
For CCN1CCc2c(sc(-n3cccc3)c2C(CCC(C)C)NC(=O)NCCC(=O)OC)C1 (configuration not stated) the results were D1 PAM 1.4, TRHR enhancer-1 -7.9, D1 antag -4.8, D1 agonist 13.1, TRHR agonist-1 7.4 and USP1 inh inconclusive.
O=C1CCCN1CCCNc1ncnc2c1cnn2-c1ccc(Cl)cc1 was read as D1 PAM -0.6, TRHR enhancer-1 54.4*, D1 antag -13.0, D1 agonist 8.2, TRHR agonist-1 -0.4, USP1 inh -18.2%, TRHR enhancer-2 -8.5 and TRHR agonist-2 4.6%.
Screening Cc1ccc(Cn2c(C(=O)NCc3ccccc3Cl)cc3sccc32)cc1 returned D1 PAM -0.1, TRHR enhancer-1 -2.1, D1 antag -12.1, D1 agonist 3.1, TRHR agonist-1 1.6 and USP1 inh -5.2%.
For COc1cc(C2C(C#N)=C(N)Oc3cc(N(C)C)ccc32)cc2c1OCO2 (configuration not stated) the results were D1 PAM -1.4, TRHR enhancer-1 2.0, D1 antag 10.2, D1 agonist 45.3*, TRHR agonist-1 44.7*, USP1 inh inconclusive, TRHR enhancer-2 2.8 and TRHR agonist-2 inconclusive.
`O=C(N/N=C/c1ccc([N+](=O)[O-])o1)C(=O)Nc1ccc(C(=O)O)cc1` gave D1 PAM 5.2, TRHR enhancer-1 12.1, D1 antag -3.1, D1 agonist 1.9, TRHR agonist-1 0.7 and USP1 inh inconclusive.
`N#C/C(=C\c1ccc(N2CCOCC2)o1)C(=O)NCCc1ccccc1` gave D1 PAM -0.3, TRHR enhancer-1 7.1, D1 antag 1.7, D1 agonist 124.5*, TRHR agonist-1 58.3*, USP1 inh inconclusive, TRHR enhancer-2 3.3 and TRHR agonist-2 18.4µM*.
CCOC(=O)c1[nH]cnc1C(=O)Nc1ccc(C)cc1 was read as D1 PAM 0.6, TRHR enhancer-1 51.0*, D1 antag 13.0, D1 agonist 1.1, TRHR agonist-1 -0.3, USP1 inh -20.5%, TRHR enhancer-2 -1.9 and TRHR agonist-2 5.2%.
Cc1ccc(NC(=O)COc2ccccc2)cc1Cl was read as D1 PAM -2.9, TRHR enhancer-1 6.7, D1 antag 5.8, D1 agonist 8.4, TRHR agonist-1 0.1 and USP1 inh -10.5%.
For Cc1cccc2sc(N(Cc3cccnc3)C(=O)CCS(=O)(=O)c3ccccc3)nc12 the results were D1 PAM 4.1, TRHR enhancer-1 -1.9, D1 agonist 8.1, TRHR agonist-1 0.1 and USP1 inh 1.7%.
O=S(=O)(c1ccccc1)N1CCN(c2nc(-c3cccnc3)nc3ccccc23)CC1 was read as D1 PAM -10.8, TRHR enhancer-1 -5.7, D1 antag 1.2, D1 agonist 2.3, TRHR agonist-1 0.2 and USP1 inh 1.9%.
COc1ccc(C(CNC(=O)c2ccc(Cl)c(NC(=O)c3cccs3)c2)N2CCCC2)cc1 (configuration not stated) was read as D1 PAM -3.0, TRHR enhancer-1 59.7*, D1 antag -13.7, D1 agonist 7.1, TRHR agonist-1 0.9, USP1 inh -18.8%, TRHR enhancer-2 -1.2 and TRHR agonist-2 3.1%.
Screening O=C(CCCCl)Oc1ccc2cc(-c3ccc4ccccc4n3)c(=O)oc2c1 returned D1 PAM -2.9, TRHR enhancer-1 1.8, D1 antag -3.6, D1 agonist 50.9*, TRHR agonist-1 31.7*, USP1 inh -18.3%, TRHR enhancer-2 9.3 and TRHR agonist-2 inconclusive.
For Cc1ccc(C(=O)CSc2nnc(C(C)C)n2C)cc1C the results were D1 PAM 7.2, TRHR enhancer-1 42.0*, D1 antag 9.8, D1 agonist 3.1, TRHR agonist-1 -0.7, USP1 inh -20.0%, TRHR enhancer-2 -5.9 and TRHR agonist-2 -0.7%.
COc1ccc(Br)cc1CC1C(=O)Nc2ccccc21 (configuration not stated) was read as D1 PAM 2.7, TRHR enhancer-1 -5.3, D1 antag -10.5, D1 agonist 13.7, TRHR agonist-1 0.0 and USP1 inh -21.0%.
Screening CCOc1ccc(-c2cc(C(=O)OC)nc3c2c(=O)n(C)c(=O)n3C)cc1 returned D1 PAM -4.1, TRHR enhancer-1 43.2*, D1 antag 27.4, D1 agonist 1.8, TRHR agonist-1 0.0, USP1 inh -15.9%, TRHR enhancer-2 -6.5 and TRHR agonist-2 0.3%.
For CCCC(=O)NC1C2CC3CC(C2)CC1C3 (configuration not stated) the results were D1 PAM 0.8, TRHR enhancer-1 50.7*, D1 antag -7.7, D1 agonist 1.3, TRHR agonist-1 1.2, USP1 inh 2.1%, TRHR enhancer-2 -1.2 and TRHR agonist-2 -0.4%.
Screening O=[N+]([O-])/C=C\c1ccc(N2CCCC2)c(F)c1 returned D1 PAM -12.2, TRHR enhancer-1 -10.8, D1 antag 18.4, D1 agonist 126.7*, TRHR agonist-1 72.8*, USP1 inh inconclusive, TRHR enhancer-2 -12.7 and TRHR agonist-2 inconclusive.
Screening CCOc1ccc(N(Cc2nnc3n2CCCCC3)C(=O)Nc2cccc(C)c2)cc1 returned D1 PAM 1.1, TRHR enhancer-1 57.8*, D1 antag 1.9, D1 agonist 2.4, TRHR agonist-1 -0.1, USP1 inh -19.1%, TRHR enhancer-2 -5.0 and TRHR agonist-2 0.5%.
